For 40 compounds, Potency results are on record in PubChem BioAssay (Tox21).

SMILES strings stand for the structures. “And” between values parts separate entries of the source, which are not always exact repeats. Identical values can stand only once. Inconclusive results are not listed. Where a structure was tested more than once in an assay, its records may differ in their call. The source made the active and inactive calls. Calls come from the whole dose curve; as a rule, active = well fitted cell-killing curve with a large enough effect in the repeat runs; inconclusive = weak or mixed curves, or effect the other way; inactive = no such curve, though single readings can be large or run the other way.
% is set by controls: 0 for no effect and ±100 for the full control effect; potency is the fitted concentration of half-maximal effect.

This test can be described thus: Caspase-3/7 induction in CHO-K1 cells by small molecules, qHTS cell viability counter screen (AID 1346979). Note: nearly all actives have a fitted effect of over 35% in size. Conditions: CellTiter-Fluor fluorescence, 17 h; series mostly up to 92.4 µM. The source says: National Center for Advancing Translational Sciences [NCATS]
NIH Chemical Genomics Center [NCGC]
U.S. Environmental Protection Agency [EPA]
National Institutes of Environmental Health Sciences [NIEHS]
National Toxicology Program [NTP]
U.S. Food and Drug Administration [FDA]
Apoptosis is a process of programmed cell death and plays a central role in the development of multicellular organisms. It is a highly regulated process and induces cell death by activating caspases, which are the members of cysteine aspartic acid-specific protease (caspase) family. Caspases involved in apoptosis are classified by their mechanism of action as initiator caspases (caspase-2, -8, -9 and -10) and executioner caspases (caspase-3, -6, and -7). Inhibition of apoptosis results in number of cancers, autoimmune diseases, inflammatory diseases and viral infection. To identify small molecule compounds that induce apoptosis, a homogeneous, luminescent Caspase-Glo 3/7 assay was used. Wild type CHO-K1 cells were used to screen Tox21 libraries for identifying caspase-3/7 activity inducers. Also cytotoxicity of the compounds was tested in parallel by measuring the cell viability using CellTiter-Fluor assay system in the same wells.
Tox21 Assay Protocol Summary:
CHO-K1 cells were dispensed at 1,500 per well in 5uL of culture medium into white solid bottom 1536-well plates (Corning Life Sciences, Corning, NY) using a Multidrop Combi (Thermo Scientific, Waltham, MA) dispenser. The assay plates were incubated at 37 C and 5% CO2 for 5hr, and then 23nL of compounds dissolved in DMSO and positive control were transferred using a Pintool station (Wako, San Diego, CA). The assay plates were incubated at 37C and 5% CO2 for 17hr. For cytotoxicity read, after 16hr incubation at 37C, 1uL CellTiter-Fluor reagent (Promega Corporation, Madison, WI) was added to each well of the assay plates using Flying Reagent Dispenser (FRD, Aurora Discovery, San Diego, CA). After 1hr incubation at 37C and 5% CO2, the fluorescence signal was quantified using a ViewLux plate reader (PerkinElmer, Shelton, CT).
On the technique in general: Quantitative high-throughput screening tests each substance at several concentrations.
For the compound `CCN(CC)C(=S)[S-].CCN(CC)C(=S)[S-].[Zn+2]`, the Potency was 2.41 µM (active).

`CC(=O)[O-].CC(=O)[O-].O.O.[Cd+2]`: the Potency was 1.7 µM (active).

As to `CC(Cl)CN(C)C` (stereo not given), the Potency entry was “inactive”.

Turning to `N#CCCSCCC#N`, the Potency result was “inactive”.

Turning to `CC1(c2ccc(Oc3ccccc3)cc2)OC(=O)N(Nc2ccccc2)C1=O` (stereo not given), the Potency was 6.9 µM (active).

As to `Cc1ccc(OP(=O)(Oc2ccccc2)Oc2ccccc2)cc1`, the Potency entry was “inactive”.

In the case of `C[As+](C)(C)CC(=O)[O-]`, the Potency result was “inactive”.

For the compound `CCCCCCCCCCCCCCCC[n+]1ccccc1`, the Potency is 25.5 µM (active) [middle of 4 runs].

Regarding `CCCCCCCCCC[N+](C)(C)CCCCCCCCCC`, the Potency is 19.3 µM (active).

`O=C(CCl)Nc1ccccc1`: the Potency is 54.5 µM (active).

In the case of `COCC(=O)N(c1c(C)cccc1C)[C@H](C)C(=O)OC`, the Potency result is “inactive”.

`Nc1ccc([N+](=O)[O-])cc1Cl`: the Potency is 61.1 µM (active).

For the compound `O=CC(Br)(Br)Br`, the Potency was 19.3 µM (active).

For `O=C(O)C1C2CCC(O2)C1C(=O)O` (stereo not given), the Potency was 55.1 µM (active) and 44.5 µM (active).

Consider `Clc1ccc(C(Cl)(Cl)Cl)c(Cl)c1`, for which the Potency entry is “inactive”.

Take `C[C@H]1O[C@@H](O[C@H]2[C@@H](O)C[C@H](O[C@H]3[C@@H](O)C[C@H](O[C@H]4CC[C@@]5(C)[C@H](CC[C@@H]6[C@@H]5CC[C@]5(C)[C@@H](C7=CC(=O)OC7)CC[C@]65O)C4)O[C@@H]3C)O[C@@H]2C)C[C@H](O)[C@@H]1O`: the Potency entry is “inactive”.

`COP(=O)(OC)SCn1c(=O)oc2cc(Cl)cnc21`: the Potency result is “inactive”.

As for `O=C/C(Cl)=C(/Cl)C(=O)O`, the Potency was 38.5 µM (active) and 30.6 µM (active).

`N#C/C=C/c1ccccc1`: the Potency entry was “inactive”.

Take `Clc1ccc(CSC(Cn2ccnc2)c2ccc(Cl)cc2Cl)cc1` (stereo not given): the Potency was 18.8 µM (active).

As for `C=COCCCl`, the Potency entry was “inactive”.

For `CC(C)Oc1cccc(NC(=O)c2ccccc2C(F)(F)F)c1`, the Potency was 45.8 µM (active).

Turning to `O=C(CCCN1CCC2(CC1)C(=O)NCN2c1ccccc1)c1ccc(F)cc1`, the Potency is 23.7 µM (active).

On to `CC(C)C1CCC(Cc2ccc(Cl)cc2)C1(O)Cn1cncn1` (stereo not given), for which the Potency is 30.3 µM (active).

For the compound `NNC(=O)c1ccccc1`, the Potency result is “inactive”.

Regarding `CC(C)(C)c1ccc(CSc2cnn(C(C)(C)C)c(=O)c2Cl)cc1`, the Potency was 0.0172 µM (active).

In the case of `COc1ccc(OC)c(CC(C)N)c1` (stereo not given), the Potency result is “inactive”.

Take `[Cd+2].[Cl-].[Cl-]`: the Potency was 1.23 µM (active) and 611 nM (active).

In the case of `Clc1ccc(C(c2ccc(Cl)cc2)C(Cl)(Cl)Cl)cc1`, the Potency was 69.1 µM (active) and inactive.

On to `CC(=[OH+])/C=C(/C)[O-].CC(=[OH+])/C=C(\C)[O-].CC(=[OH+])/C=C(\C)[O-].[Al]`, for which the Potency result was “inactive”.

On to `Clc1ccc(Oc2ccccc2)cc1`, for which the Potency result was “inactive”.

Regarding `COc1ccc([N+](=O)[O-])cc1O`, the Potency entry is “inactive”.

`Cc1cc(C)cc(OP(=O)(Oc2cc(C)cc(C)c2)Oc2cc(C)cc(C)c2)c1`: the Potency entry is “inactive”.

As to `ClC1=C(Cl)[C@]2(Cl)[C@@H]3[C@@H]4C[C@@H]([C@H]5O[C@@H]45)[C@@H]3[C@@]1(Cl)C2(Cl)Cl`, the Potency is 61.1 µM (active).

Take `CC(=O)[O-].CC(=O)[O-].[Hg+2]`: the Potency is 2.43 µM (active).

For `CC(C)(C)c1cc([N+](=O)[O-])cc(C(C)(C)C)c1O`, the Potency is 7.7 µM (active).

As to `CC1(C)C(/C=C(\Cl)C(F)(F)F)C1C(=O)OC(C#N)c1cccc(Oc2ccccc2)c1` (stereo not given), the Potency entry is “inactive”.

For the compound `COc1cc(C=O)cc2c1[C@H](COC(N)=O)[C@]1(OC(C)=O)ON2C[C@H]2[C@@H]1N2C(C)=O`, the Potency is 61.1 µM (active).

Turning to `O=C(NC(=O)c1c(F)cccc1F)Nc1cc(Cl)c(OC(F)(F)C(F)F)c(Cl)c1`, the Potency result was “inactive”.

Take `O=C1c2ccccc2C(=O)C1C(=O)C(c1ccccc1)c1ccc(Cl)cc1` (stereo not given): the Potency was 15.4 µM (active).
